Source: PubChem
HCV inh – HCV inhibition; Huh7.5.1 HCVcc-Cre infection, luciferase reporter, 44 h; Potency, µM (series often up to 41.8 µM), for the others: at the top dose activity change, negative = inhibition, actives largely listed as inhibitors; actives 3.4% (n = 340,000); note: potency is the fitted concentration of half-maximal effect
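Whole-lifecycle infectious HCVcc-Cre system; cells 1,000/well, compound then virus (~0.5 moi) added 4 h after plating, 44 h culture. Luciferase read 15 sec following 15 min substrate incubation, room temp.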
Pf growth 96h – P. falciparum growth inhibition at 96 hours; P. falciparum luciferase reporter growth, 96 h; Potency, µM (highest dose often 28.7 µM), for the others: top-dose activity change, negative = inhibition, usual class: inhibitors; AID 504834; actives 6.9% (n = 320,000); note: potency is the fitted concentration of half-maximal effect
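Luminescence readout: decreased luciferase signal marks inhibited growth of reporter-expressing P. falciparum in infected red cells (2% hematocrit, 0.05% parasitemia final), exposed to compound two generations (96 h, 37 C, 5% CO2).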
HCMV inh – blocks human cytomegalovirus replication | activity change, negative = inhibition, % at 57.5 µM | actives 4.5% (n = 410,000) | HFF cells, HCMV-luciferase reporter, 72 h; active compounds read low; in the data active = activity change below about -60%; inconclusive = no clear call, values can overlap the other calls; inactive = above about -39%
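HFF cells seeded 16 h at 37C, treated with compounds, infected with luciferase-reporter HCMV at MOI 1 PFU/cell; luciferase read at 72 h post infection, normalized to buffer-only and Salinomycin controls.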
Pf growth 48h – inhibits P. falciparum growth in the first generation, 48 h; AID 504832; actives 5.9% (n = 310,000); P. falciparum luciferase growth in erythrocytes, 48 h; Potency, µM (doses to about 28.7 µM), without a hit: at the highest dose activity change, negative = inhibition, hits mostly inhibitors; note: potency is the fitted concentration of half-maximal effect
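Read-out is firefly luciferase luminescence from an integrated reporter in P. falciparum, so falling signal marks reduced parasite growth. Infected erythrocytes were at 2% hematocrit and 0.1% parasitemia (final) in Albumax-supplemented RPMI 1640.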
* = called active by the depositor; [ ] = dose if it differs, or a comment. Shown are actives, neighbours in structure and some others; about 13% of the full set was active somewhere. Unless noted, calls come from the whole dose curve; as a rule, active = well fitted inhibition curve with a large enough effect; inconclusive = small, poorly fitted or top-dose-only effect, or another doubt; inactive = no such curve, though single readings can be large or run the other way. % is set by controls: 0 for no effect and ±100 for the full control effect.

`C#CCn1cc(/C=N/NC(=O)COc2cccc3cccnc23)c2ccccc21` gave HCV inh 11%, Pf growth 96h 11%, HCMV inh 11 and Pf growth 48h 0%.
Screening O=C(N/N=C/c1ccc[nH]1)c1ccccc1O returned HCV inh -11%, Pf growth 96h inconclusive, HCMV inh -92* and Pf growth 48h 81%.
`Cc1ccc(OCC(=O)NNc2c3ccccc3nc3ccccc23)cc1` gave HCV inh 1µM*, Pf growth 96h inconclusive, HCMV inh -95* and Pf growth 48h 9.3µM*.
For COc1ccc(Nc2nc(N)nc(CSC(=S)N3CCN(c4ccccc4)CC3)n2)cc1 the results were HCV inh inconclusive, Pf growth 96h 12µM*, HCMV inh inconclusive and Pf growth 48h inconclusive.
`Cc1ccc(C)n1-c1cccc(S(=O)(=O)N2CCOCC2)c1` gave HCV inh -23%, Pf growth 96h 13µM*, HCMV inh -3 and Pf growth 48h inconclusive.
For Cc1cc(C)cc(NC(=O)Cn2c(=O)oc3cc(S(=O)(=O)N4CCC(C)CC4)ccc32)c1 the results were HCV inh -22%, Pf growth 96h 12µM* and HCMV inh -68*.
For Cc1noc(C(=O)Nc2cccc(O)c2)c1Cl the results were HCV inh 7%, Pf growth 96h 103%, HCMV inh 0 and Pf growth 48h 79%.
O=C(CCCCn1c(=O)c2ccccc2n(Cc2ccc(Cl)cc2)c1=O)NCc1ccccc1Cl was read as HCMV inh -29.
For COc1ccc(C(=O)NNC(=O)CSc2nnc(C)n2C)cc1 the results were HCV inh -4%, Pf growth 96h 79%, HCMV inh inconclusive and Pf growth 48h 33%.
`CCN(CC)c1ccc(NC(=S)NC(=O)c2cccs2)cc1` gave HCV inh 13µM*, Pf growth 96h inconclusive, HCMV inh -101* and Pf growth 48h inconclusive.
Screening O=C(NCc1ccc(F)cc1)C1CCN(C(=O)c2ccc(-n3ccc4ccccc43)s2)CC1 returned HCMV inh -10.
`CN(C)C(=S)Nc1nc2ccccc2s1` gave HCV inh 14µM*, Pf growth 96h -34%[1.15 µM], HCMV inh -4 and Pf growth 48h -25%.
CCc1ccc(NC(=O)Nc2cn(C)c(=O)c3ccccc23)cc1 was read as HCMV inh 6.
`COc1ccc(CNC(=O)C2CCCN(c3nnc(C)c4c(C)n(-c5ccc(C)cc5)nc34)C2)cc1` (stereo not drawn) gave HCMV inh -24.
COc1cc(C(=O)NCc2ncccc2C)ccc1OC1CCN(C(C)=O)CC1 was read as Pf growth 96h 15µM*, HCMV inh 16 and Pf growth 48h 20%.
COc1ccc(CCN(C)C(=O)COc2ccc(N(C)S(=O)(=O)c3ccc(C)cc3)cc2)cc1OC was read as HCV inh inconclusive, Pf growth 96h 10µM*, HCMV inh 16 and Pf growth 48h 9.3µM*.
For COc1ccccc1N(CC(=O)NCCSCc1cccc(C)c1)S(=O)(=O)c1ccccc1 the results were HCV inh 13µM*, Pf growth 96h -28%, HCMV inh -37 and Pf growth 48h inconclusive.
For Cc1cccc(-c2cc3nc(C)cc(C)n3n2)c1 the results were HCV inh 10µM*, Pf growth 96h 0%, HCMV inh 172 and Pf growth 48h 124%.
Screening CC(C)c1ccc(NS(=O)(=O)c2ccc3[nH]cc(C(=O)NCC4CCCO4)c(=O)c3c2)cc1 (stereo not drawn) returned HCMV inh -5.
For COc1ccc(NC(=O)c2c(NCc3sccc3C)sc3c2CCCCC3)c(OC)c1 the results were HCMV inh -7.
Screening CC(C)CNc1nnnc2c1sc1nc(N3CCOCC3)c3c(c12)CC(C)(C)SC3 returned HCV inh 10µM*, Pf growth 96h inconclusive, HCMV inh inconclusive and Pf growth 48h inconclusive.
`CCOC(=O)c1c[nH]c2ccc3ccccc3c2c1=O` gave HCV inh -7%, Pf growth 96h 4.7µM*, HCMV inh 25 and Pf growth 48h inconclusive.
For CC(C)CN(CCNC(=O)CCN1N=C(c2ccccc2)CCC1=O)CC(C)C the results were HCMV inh -24.
For CCCCC1CCC(C(=O)N2CC(=O)Nc3ccc(Cl)cc3C2c2ccc(F)cc2)CC1 (stereo not drawn) the results were HCMV inh 14.
Screening Cn1c(SCC(=O)Nc2ccc(C(N)=O)cc2)nc2c(c1=O)SCC2 returned HCV inh 17%, Pf growth 96h -2%, HCMV inh 12 and Pf growth 48h 5%.
Screening CCOC(=O)C(CCc1ccccc1)NC1CCc2ccccc2N(CC(=O)O)C1=O (stereo not drawn) returned Pf growth 96h 12µM* and Pf growth 48h 9.5µM*.
`Cc1ccc2onc(CC(=O)N3CCN(c4cccc(Cl)c4)CC3)c2c1` gave HCMV inh -24.
`COc1ccc(CNC(=O)Nc2ccc3c(c2)N(C)C(=O)c2ccccc2S3)cc1` gave HCMV inh -28.
For CCN(c1ccccc1)c1nnc(NC(=O)Nc2cccc(Cl)c2C)s1 the results were HCMV inh 5.
COCCNCCCCOc1c(Cl)cc(C)cc1Br was read as HCV inh 11µM*, Pf growth 96h 0%, HCMV inh -5 and Pf growth 48h -23%.
For CN(C)S(=O)(=O)N1CCN(CC(O)COc2ccc3cc(Br)ccc3c2)CC1 (stereo not drawn) the results were HCV inh 32µM*, Pf growth 96h 34%, HCMV inh -13 and Pf growth 48h inconclusive.
`COc1ccc(C(=O)Nc2ccc(OCC(F)(F)C(F)F)c(C(F)(F)F)c2)cc1OC` gave HCV inh 11µM*, Pf growth 96h inconclusive, HCMV inh -99* and Pf growth 48h inconclusive.
`CCCCNC(=O)C1C(c2ccc(OC)cc2)=Nc2ccccc2N1C(=O)c1ccncc1` (stereo not drawn) gave HCMV inh -35.
`CCOC(=O)N1CCc2c(sc(NCc3cccc(F)c3)c2C(=O)Nc2ccc(OC)cc2OC)C1` gave HCMV inh -87*.
For O=C(CSc1nc2c([nH]c3ccccc32)c(=O)n1-c1ccccc1F)Nc1cccc(C(F)(F)F)c1 the results were HCMV inh -62*.
`Cc1cc(C(=O)Nc2nc(-c3ccccn3)cs2)ccc1[N+](=O)[O-]` gave HCV inh 11µM*, Pf growth 96h inconclusive, HCMV inh -72* and Pf growth 48h 9.3µM*.
